HepG2 tox-1: counter-screen for TGF-b inhibitors: cytotoxicity in HepG2 cells. HepG2 CAGA-GFP viability, ATP luminescence, 18 h. Potency, µM (series often up to 46.1 µM), inactives show top-dose activity change, negative = cytotoxicity, usual class: cytotoxic. 410,000 tested, 0.76% active. AID 588856
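CellTiter-Glo luminescence gave cytotoxicity after 18 hours at 37 degrees C. The cells were HepG2 CAGA-GFP in 1% FBS DMEM, stimulated with 500 pg/mL TGF-beta after compound addition. %Activity was normalised to no-cell wells (complete cell-killing) and DMSO (no toxicity), and curves were fitted and classified.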
DT40 TDP1 no CPT: qHTS for Inhibitors of human tyrosyl-DNA phosphodiesterase 1 (TDP1): qHTS in cells in absence of CPT; 420,000 tested, 15% active; DT40 Tdp1-/- hTDP1 cells, no CPT, ATP luminescence, 48 h; Potency, µM (top dose mostly 46.2 µM), for inactives: at the top dose activity change, negative = growth inhibition, most hits filed as inhibitors; further: on the % scale 0 is the no-effect control and ±100 the full control effect; nearly all actives have a fitted effect of over 55% in size
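No-CPT arm: Tdp1-/-;hTDP1 DT40 cells (400/well) plus compounds, incubated ≥48 hr at 37 °C. Readout CellTiter-Glo luminescence.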
HT1080 IDH1KD tx: HT-1080 IDH1 knockdown cell toxicity (counter line); HT-1080 IDH1 knockdown viability, ATP luminescence, 48 h; Potency, µM (top dose mostly 46.1 µM), for inactives: top-dose activity, negative = toxicity, most hits filed as cytotoxic; 360,000 tested, 2% active; AID 686971;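 further: 0% = DMSO wells and -100% = cell-free medium wells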
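Cytotoxicity counter-line: IDH1KD HT-1080, 48 h, CellTiter-Glo. Curves classed by r2, magnitude and activity.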
HT1080NT lethal: kills 2HG-producing HT-1080-NT fibrosarcoma cells; HT-1080-NT fibrosarcoma viability, CellTiter-Glo ATP luminescence, 48 h; Potency, µM (top dose mostly 46.1 µM), inactives show at the highest dose activity, negative = less viability, most hits filed as cytotoxic; 360,000 tested, 1.6% active; AID 686970;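 further: NT is the 2HG producing partner of a matched IDH1 knockdown line; 0% = DMSO-treated cells and -100% = media-only wells without cells; nearly all actives have a fitted effect of over 55% in size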
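HT-1080-NT; 750 cells/well; 5% FBS RPMI; 48 h compound, 37 degrees C; CellTiter-Glo luminescence; curve fitting and curve-class assignment.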
DT40 TDP1 CPT: growth inhibition of DT40 Tdp1-/-;hTDP1 cells with camptothecin (screen for TDP1 inhibitors) | chicken DT40 Tdp1-/-;hTDP1 cells + 20 nM CPT, ATP luminescence, 48 h | AID 686979 | Potency, µM (series often up to 46.2 µM), inactives show top-dose activity change, negative = growth inhibition, usual class: inhibitors | 420,000 tested, 12% active; further: on the % scale 0 is the no-effect control and ±100 the full control effect; nearly all actives have a fitted effect of over 55% in size
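Chicken DT40 Tdp1-/- cells stably complemented with human TDP1 were seeded at 400 cells/well in medium containing 20 nM camptothecin, exposed to pin-transferred compounds, and grown at 37 °C for at least 48 hr. Viability was read as ATP luminescence.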
TGFb SMAD3 inh: TGF-b pathway inhibition; HepG2 CAGA-GFP TGF-b/SMAD3 reporter, GFP fluorescence, 18 h; TGF-beta stimulated, 500 pg/mL final; Potency, µM (doses to about 46.1 µM), without a hit: at the highest dose activity, negative = inhibition, actives largely listed as inhibitors; 410,000 tested, 1.2% active; further: on the % scale 0 is the no-effect control and ±100 the full control effect; nearly all actives have a fitted effect of over 65% in size
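Using HEPG2 CAGA-GFP reporter cells at 1000 cells/well, we pinned test compounds, stimulated with recombinant TGF-beta (500 pg/mL final) and measured total well GFP after 18 h.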
TGFb CAGA inh: confirmation of TGF-b signaling inhibitors in HepG2 reporter cells | shares compounds with TGFb SMAD3 inh | HepG2 CAGA-GFP TGF-b reporter, GFP fluorescence, 18 h; cells stimulated with TGF-beta, 500 pg/mL | Potency, µM (titrated, usually from 46.1 µM), inactives show top-dose activity, negative = inhibition, hits mostly inhibitors | 1,600 tested, 63% active; further: on the % scale 0 is the no-effect control and ±100 the full control effect; nearly all actives have a fitted effect of over 65% in size
HepG2 tox-2: HepG2 cytotoxicity, TGF-b inhibitor counterscreen; shares compounds with TGFb SMAD3 inh; HepG2 CAGA-GFP viability, ATP luminescence, 18 h; cells stimulated with TGF-beta, 500 pg/mL; Potency, µM (highest dose often 46.1 µM), for the others: at the top dose activity, negative = cytotoxicity, most hits filed as inhibitors; 1,600 tested, 27% active; AID 720535; further: on the % scale 0 is the no-effect control and ±100 the full control effect; nearly all actives have a fitted effect of over 70% in size
CCL64 TGFb inh: TGF-b inhibition, CCL64 orthogonal assay; CCL64 CAGA-GFP reporter, TGF-b stimulated, GFP fluorescence, 18 h; 1,600 tested, 41% active; Potency, µM (titrated, usually from 46.1 µM), for the others: top-dose activity, negative = inhibition, hits mostly inhibitors; shares compounds with TGFb SMAD3 inh; further: nearly all actives have a fitted effect of over 65% in size
TGFb COP inh: blocks TGF-b signaling in HepG2 COP reporter | Potency, µM (doses to about 46.1 µM), inactives show at the highest dose activity, negative = inhibition, actives largely listed as inhibitors | shares compounds with TGFb SMAD3 inh | 1,600 tested, 3% active | HepG2 COP-GFP TGF-b reporter, GFP fluorescence, 18 h; cells stimulated by added recombinant TGF-beta; further: nearly all actives have a fitted effect of over 70% in size
* = called active by the depositor; ? = inconclusive; · = no result given; [ ] = dose if it differs, or a comment. A selection: hits, their analogues and other compounds. The true share with any hit is near 17%. The call rests on the fitted dose curve; in most records, active means well fitted curve in the direction sought with a large enough effect; inconclusive means small, poorly fitted or top-dose-only effect, or another doubt; inactive means no such curve, though single readings can be large; an effect the other way counts as inactive or inconclusive. Potency means the concentration at half of the fitted maximal effect.

SMILES	HepG2 tox-1	DT40 TDP1 no CPT	HT1080 IDH1KD tx	HT1080NT lethal	DT40 TDP1 CPT	TGFb SMAD3 inh	TGFb CAGA inh	HepG2 tox-2	CCL64 TGFb inh	TGFb COP inh
CC1CCN(c2ccccc2NC(=O)c2ccc([N+](=O)[O-])o2)CC1	5%	?	-16%	1%	?	17%	·	·	·	·
CCN(c1ccccc1)S(=O)(=O)c1ccc(NC(=O)c2nc(S(C)(=O)=O)ncc2Cl)cc1	6.3µM*	1µM*	16µM*	18µM*	1.2µM*	6.3µM*	4.1µM*	5.2µM*	1.5µM*	6.5µM*
COC(=O)c1ccsc1NC(=O)CN1CCN(c2ncccn2)CC1	12%	?	12%	-4%	-26%	18%	·	·	·	·
CN1CCCC(CNC(=O)c2cnn(-c3nccc(-c4cccs4)n3)c2C2CC2)C1 (stereo unspecified)	·	-16%	·	·	-9%[9.04 µM]	·	·	·	·	·
CC(=O)Oc1c(Br)cc(N(C(C)=O)S(=O)(=O)c2ccccc2)c2ccccc12	-91%	6.5µM*	?	?	?	8.9µM*	16µM*	?	13µM*	?
COC(=O)C1CCN(C(=O)COC(=O)c2cccc(NS(=O)(=O)c3ccccc3)c2)CC1	2%	-22%	0%	1%	4%	-14%	·	·	·	·
CCN(CC)S(=O)(=O)c1cccc(NC(=O)c2ccc(-n3nc(C)cc3C)cc2)c1	-1%	23µM*	0%	-6%	?	7.9µM*	?	-18%	-1%	-9%
COC(C(=O)C(O)C(C)O)C1Cc2cc3cc(OC4CC(OC5CC(O)C(O)C(C)O5)C(O)C(C)O4)c(C)c(O)c3c(O)c2C(=O)C1OC1CC(OC2CC(OC3CC(O)C(OC)C(C)O3)C(O)C(C)O2)C(O)C(C)O1 (stereo unspecified)	17%	0.15µM*	0.01µM*	?	0.1µM*	1µM*	0.37µM*	0.092µM*	1.6µM*	16%
O=C(NCc1nnnn1-c1ccc(F)cc1)c1ccc2ccccc2c1	0%	?	7%	5%	-3%	7%	·	·	·	·
Nc1nonc1-n1nnc(C(=O)N/N=C/c2ccc(O)cc2)c1COc1ccc(F)cc1	-18%	-5%	?	?	3%	-1%	·	·	·	·
Cc1cc(C)cc(C(=O)N2CC(=O)Nc3ccccc32)c1	-11%	0.58µM*	0.52µM*	1.2µM*	0.92µM*	10µM*	7.3µM*	7%	8.2µM*	-3%
COc1ccc(C(=O)/C(C#N)=N/Nc2cccc([N+](=O)[O-])c2)cc1	-19%	4.1µM*	23µM*	?	5.8µM*	10µM*	5.2µM*	?	8.2µM*	46%
CN1CCN(C(=O)c2cnn3c2NC(c2ccccc2)CC3C(F)(F)F)CC1 (stereo unspecified)	0%	12%	18%	6%	11%	0%	·	·	·	·
CCN(C(=O)COC(=O)c1oc2ccccc2c1C)c1c(N)n(Cc2ccccc2)c(=O)[nH]c1=O	-36%	-5%	-1%	-8%	?	-2%	·	·	·	·
Clc1ccc2[nH]c3c(c2c1)CNCC3	-13%	?	?	?	-8%	7%	·	·	·	·
COc1cccc(NC(=O)Nc2nc(SC(C)(C)C)ns2)c1	-104%	?	?	?	15µM*	6.3µM*	10µM*	?	8.2µM*	41%
O=C(O)c1cn(C2CCCCC2)c2ccccc2c1=O	-9%	-20%	3%	8%	5%	11%	·	·	·	·
COc1cc(C(=O)c2cocc2C(=O)c2ccc3c(c2)OCO3)cc(OC)c1OC	4%	0.73µM*	1.6µM*	1.3µM*	0.73µM*	?	-10%	1%	-15%	-14%
CC(=O)OC(C)OC(=O)C(C)c1ccc(-c2ccccc2)c(F)c1 (stereo unspecified)	·	-10%	·	·	0%	·	·	·	·	·
C=C(C)COc1ccc(-c2[nH]ncc2-c2ccc(OC)cc2)c(O)c1	-122%	?	-10%	-15%	?	8.9µM*	?	?	23µM*	?
CCOC(=O)c1c[nH]n(-c2ccc(C)cc2)c1=O	1%	-13%	19%	14%	-11%	17%	·	·	·	·
COc1ccc(-c2csc(Nc3ccc(Oc4ccccc4)cc3)n2)cc1	-16%	16µM*	13µM*	?	18µM*	11µM*	7.3µM*	-14%	7%	5%
O=C(/C=C/c1ccc2c(c1)OCO2)c1ccc(F)cc1	-15%	?	22%	5%	?	?	·	·	·	·
Cc1ccc(S(=O)(=O)N2CCN(C(=O)CSc3nc(N)cc(=O)[nH]3)CC2)c(C)c1	12%	0%	0%	4%	14%	-11%	·	·	·	·
COCCn1c(SCc2nc3scc(-c4ccc(Cl)cc4)c3c(=O)[nH]2)nnc1-c1cccc(C)c1	-25%	?	-6%	-28%	?	10µM*	13µM*	?	?	32%
Cn1c(-c2ccccc2)cnc1SCC(=O)N1CCCc2ccccc21	10%	?	5%	15%	?	10%	·	·	·	·
